Results from PubChem BioAssay.
Active and inactive are the calls of the source.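 The calls were made as follows, unless noted: active = compounds that lower survival of HCT116 colon cancer cells in the luminescence readout, no numeric limit stated; inactive = the rest.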

Experiment: GLP1 release stimulators, primary, NCI-H716, NPC library (AID 1117341;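 active = compound raises GLP1 secretion from the human gut endocrine cells, with no numeric limit stated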; also: reference of the scale not given here)
Conditions: NCI-H716 cells, at 10 µM, hits give high values

| Structure (SMILES) | GLP1 secretion stimulation |
| --- | --- |
| NC(=O)CC[C@@H]1NC(=O)[C@H](Cc2ccccc2)NC(=O)[C@H](Cc2ccc(O)cc2)NC(=O)CCSSC[C@@H](C(=O)N2CCC[C@H]2C(=O)N[C@@H](CCCN=C(N)N)C(=O)NCC(N)=O)NC(=O)[C@H](CC(N)=O)NC1=O | 2.4% (inactive) |
| NCCNc1ccc(NCCN)c2c1C(=O)c1ccncc1C2=O | -4.8% (inactive) |
| O=C(O)Cc1ccccc1Oc1ccc(Cl)cc1Cl | 1% (inactive) |
| Cc1ccc(C(C)C)c(O)c1 | -0.9% (inactive) |
| CCN1/C(=C/C=C/c2sc3ccccc3[n+]2CC)Sc2ccccc21 | -2.9% (inactive) |
| CCc1cc2cc(OC)c(OC)cc2c(Cc2ccccc2)n1 | 3.6% (inactive) |
| C=C(C)C(=O)OCC(O)CO (stereo not drawn) | -1.4% (inactive) |
| CCCCCCCCCCCC(=O)OCC(O)CO (stereo not drawn) | -3.3% (inactive) |
| CN1CCN(C(=O)C2CCCCC2)CC1 | 5.1% (inactive) |
| CC(=O)O[C@H]1C[C@@H]2CC[C@H]3[C@H]4C[C@H]([N+]5(C)CCCCC5)[C@@H](OC(C)=O)[C@@]4(C)CC[C@@H]3[C@@]2(C)C[C@H]1[N+]1(C)CCCCC1 | -1.6% (inactive) |
| NS(=O)(=O)c1ccc(N2CCCCS2(=O)=O)cc1 | -1.7% (inactive) |
| NC(=O)NS(=O)(=O)c1ccc(Cl)cc1 | -1.2% (inactive) |
| CCOC(=O)c1cccc(N)c1 | -4.7% (inactive) |
| CCCCCCCCCCCCCCCCCC(=O)[O][Al] | -1.2% (inactive) |
| C[C@H](CCC(=O)O)[C@H]1CC[C@H]2[C@@H]3CC[C@@H]4C[C@H](O)CC[C@]4(C)[C@@H]3C[C@H](O)[C@]12C | -5% (inactive) |
| O=C(CCOCCOCCOCCOCCC(=O)Nc1c(I)cc(I)c(C(=O)O)c1I)Nc1c(I)cc(I)c(C(=O)O)c1I | 0.3% (inactive) |
| CC(CC(C#N)(c1ccccc1)C(C)C)N(C)C (stereo not drawn) | 0.5% (inactive) |
| CNC(=O)c1cnn(-c2nc(N)c3ncn([C@@H]4O[C@H](CO)[C@@H](O)[C@H]4O)c3n2)c1 | 4.6% (inactive) |
| O=C(O)c1cc(=O)c2c3nc4ccccc4oc-3cc(=O)c2[nH]1 | -7.4% (inactive) |
| Cc1oc(=O)oc1COC(=O)[C@@H]1N2C(=O)[C@@H](NC(=O)[C@H](N)c3ccccc3)[C@H]2SC1(C)C | -1.9% (inactive) |

| Structure (SMILES) | GLP1 secretion stimulation |
| --- | --- |
| CCCCCCCCCCCCCC[N+](C)(C)C | 29.7% (active) |
| COc1cc2c(cc1OC)CN(C(=O)[C@H](C)N[C@@H](CCc1ccccc1)C(=O)O)[C@H](C(=O)O)C2 | -1.8% (inactive) |
| CCOC(=O)c1cccnc1 | 1.1% (inactive) |
| Cc1cc(CC(=O)O)c(C)n1-c1ccc(Cl)cc1 | -0.2% (inactive) |
| CCOC(=O)C(C#N)=C(c1ccccc1)c1ccccc1 | -0.1% (inactive) |
| CC1CCCCN1CCCOC(=O)c1ccc(OC2CCCCC2)cc1 (stereo not drawn) | 5.9% (inactive) |
| NC(=S)N/N=C/c1cccnc1 | 1.9% (inactive) |
| C[C@@H](N)C(=O)O | 5.9% (inactive) |
| C[N+]1(CC2COC(c3ccccc3)(c3ccccc3)O2)CCCCC1 (stereo not drawn) | 0.7% (inactive) |
| O=C(O)CNC(=O)c1ccccc1 | 4% (inactive) |
| CC(CSC(=O)c1ccccc1)C(=O)N1C[C@@H](Sc2ccccc2)C[C@H]1C(=O)O (stereo partly drawn) | -4% (inactive) |
| O=C(O)c1ccccc1S | -1.4% (inactive) |
| CC[N+](CC)(CC)CCOC(=O)C(C1CCCC1)C1CCCC1 | 1.6% (inactive) |
| O=C(O)[C@@H]1C(=CCO)O[C@@H]2CC(=O)N12 | -1.2% (inactive) |
| N[C@@H](Cc1cc(I)c(O)c(I)c1)C(=O)O | -3.4% (inactive) |
| Cc1cc(O)c(C)c(C)c1O | -0.5% (inactive) |
| CC(C)=CCC/C(C)=C/CC/C(C)=C/CCC(=O)OC/C=C(\C)CCC=C(C)C | 3.3% (inactive) |
| O=C(/C=C/c1ccc(O)c(O)c1)O[C@@H]1C[C@@](OC(=O)/C=C/c2ccc(O)c(O)c2)(C(=O)O)C[C@@H](O)[C@@H]1O | 3.7% (inactive) |
| CCO[C@@H]1O[C@H](C(COCc2ccccc2)OCc2ccccc2)[C@H](OCc2ccccc2)[C@H]1O (stereo partly drawn) | 6.9% (inactive) |

Experiment: HCT116 colon cancer cell growth inhibition, primary screen, CellTiter-Glo luminescence, NPC library (AID 1117342)
Conditions: at 20 µM (top of the series)

| Structure (SMILES) | inhibition of viability |
| --- | --- |
| NC(=O)CC[C@@H]1NC(=O)[C@H](Cc2ccccc2)NC(=O)[C@H](Cc2ccc(O)cc2)NC(=O)CCSSC[C@@H](C(=O)N2CCC[C@H]2C(=O)N[C@@H](CCCN=C(N)N)C(=O)NCC(N)=O)NC(=O)[C@H](CC(N)=O)NC1=O | 1% (inactive) |
| NCCNc1ccc(NCCN)c2c1C(=O)c1ccncc1C2=O | 47% (inactive) |
| O=C(O)Cc1ccccc1Oc1ccc(Cl)cc1Cl | -0.8% (inactive) |
| Cc1ccc(C(C)C)c(O)c1 | -2.9% (inactive) |
| CCN1/C(=C/C=C/c2sc3ccccc3[n+]2CC)Sc2ccccc21 | 98.8% (active) |
| CCc1cc2cc(OC)c(OC)cc2c(Cc2ccccc2)n1 | 41.3% (inactive) |
| C=C(C)C(=O)OCC(O)CO (stereo not drawn) | 1.9% (inactive) |
| CCCCCCCCCCCC(=O)OCC(O)CO (stereo not drawn) | -2.2% (inactive) |
| CN1CCN(C(=O)C2CCCCC2)CC1 | 12% (inactive) |
| CC(=O)O[C@H]1C[C@@H]2CC[C@H]3[C@H]4C[C@H]([N+]5(C)CCCCC5)[C@@H](OC(C)=O)[C@@]4(C)CC[C@@H]3[C@@]2(C)C[C@H]1[N+]1(C)CCCCC1 | -3.6% (inactive) |
| NS(=O)(=O)c1ccc(N2CCCCS2(=O)=O)cc1 | -8.93% (inactive) |
| NC(=O)NS(=O)(=O)c1ccc(Cl)cc1 | 2.5% (inactive) |
| CCOC(=O)c1cccc(N)c1 | -7.9% (inactive) |
| CCCCCCCCCCCCCCCCCC(=O)[O][Al] | 5.4% (inactive) |
| C[C@H](CCC(=O)O)[C@H]1CC[C@H]2[C@@H]3CC[C@@H]4C[C@H](O)CC[C@]4(C)[C@@H]3C[C@H](O)[C@]12C | 57% (active) |
| O=C(CCOCCOCCOCCOCCC(=O)Nc1c(I)cc(I)c(C(=O)O)c1I)Nc1c(I)cc(I)c(C(=O)O)c1I | -2.1% (inactive) |
| CC(CC(C#N)(c1ccccc1)C(C)C)N(C)C (stereo not drawn) | -4.77% (inactive) |
| CNC(=O)c1cnn(-c2nc(N)c3ncn([C@@H]4O[C@H](CO)[C@@H](O)[C@H]4O)c3n2)c1 | 1% (inactive) |
| O=C(O)c1cc(=O)c2c3nc4ccccc4oc-3cc(=O)c2[nH]1 | -31.1% (inactive) |
| Cc1oc(=O)oc1COC(=O)[C@@H]1N2C(=O)[C@@H](NC(=O)[C@H](N)c3ccccc3)[C@H]2SC1(C)C | -15.2% (inactive) |

| Structure (SMILES) | inhibition of viability |
| --- | --- |
| CCCCCCCCCCCCCC[N+](C)(C)C | 101% (active) |
| COc1cc2c(cc1OC)CN(C(=O)[C@H](C)N[C@@H](CCc1ccccc1)C(=O)O)[C@H](C(=O)O)C2 | 7.6% (inactive) |
| CCOC(=O)c1cccnc1 | -17.8% (inactive) |
| Cc1cc(CC(=O)O)c(C)n1-c1ccc(Cl)cc1 | 7.9% (inactive) |
| CCOC(=O)C(C#N)=C(c1ccccc1)c1ccccc1 | 26.4% (inactive) |
| CC1CCCCN1CCCOC(=O)c1ccc(OC2CCCCC2)cc1 (stereo not drawn) | 83.6% (active) |
| NC(=S)N/N=C/c1cccnc1 | -8.9% (inactive) |
| C[C@@H](N)C(=O)O | 11.2% (inactive) |
| C[N+]1(CC2COC(c3ccccc3)(c3ccccc3)O2)CCCCC1 (stereo not drawn) | 23.2% (inactive) |
| O=C(O)CNC(=O)c1ccccc1 | -1.6% (inactive) |
| CC(CSC(=O)c1ccccc1)C(=O)N1C[C@@H](Sc2ccccc2)C[C@H]1C(=O)O (stereo partly drawn) | 6.5% (inactive) |
| O=C(O)c1ccccc1S | 2.1% (inactive) |
| CC[N+](CC)(CC)CCOC(=O)C(C1CCCC1)C1CCCC1 | 21.8% (inactive) |
| O=C(O)[C@@H]1C(=CCO)O[C@@H]2CC(=O)N12 | 18.5% (inactive) |
| N[C@@H](Cc1cc(I)c(O)c(I)c1)C(=O)O | 3.4% (inactive) |
| Cc1cc(O)c(C)c(C)c1O | -1.8% (inactive) |
| CC(C)=CCC/C(C)=C/CC/C(C)=C/CCC(=O)OC/C=C(\C)CCC=C(C)C | 1.5% (inactive) |
| O=C(/C=C/c1ccc(O)c(O)c1)O[C@@H]1C[C@@](OC(=O)/C=C/c2ccc(O)c(O)c2)(C(=O)O)C[C@@H](O)[C@@H]1O | 6.6% (inactive) |
| CCO[C@@H]1O[C@H](C(COCc2ccccc2)OCc2ccccc2)[C@H](OCc2ccccc2)[C@H]1O (stereo partly drawn) | 81.6% (active) |
